Laboratory results taken from PubChem BioAssay (Tox21).
Records with an inconclusive call do not appear. Calls of active or inactive are those of the source. Unless noted, calls come from the whole dose curve.

Experiments:
[1] = Nuclear factor erythroid 2-related factor 2/antioxidant responsive element (Nrf2/ARE) small molecule agonists: qHTS cell viability counter screen in human keratinocytes (AID 1919968; active = well fitted curve in the direction sought with a large enough effect in the repeat runs; an effect the other way counts as inactive or inconclusive; note: nearly all actives have a fitted effect of over 55% in size)
In short: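 Cells of the KeratinoSens line were plated at 1,500 per well and left for 5 h before compound transfer from DMSO stocks. After a 23 h incubation (37 C, 5% CO2), CellTiter-Fluor was added. Signal was taken as fluorescence intensity 1 h later.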

[2] = Nuclear factor erythroid 2-related factor 2/antioxidant responsive element (Nrf2/ARE) small molecule agonists: luciferase reporter gene qHTS assay in human keratinocytes (AID 1919969); note: nearly all actives have a fitted effect of over 35% in size
[3] = molecular target: Gonadotropin-releasing hormone receptor (Homo sapiens) (UniProt P30968); assay: Human gonadotropin-releasing hormone receptor (GnRHR) small molecule agonists, calcium flux assay in GnRHR-HEK293 cells (AID 1920063); note: nearly all actives have a fitted effect of over 35% in size
Sequence of Gonadotropin-releasing hormone receptor (Homo sapiens) (P30968 whole entry, looked up): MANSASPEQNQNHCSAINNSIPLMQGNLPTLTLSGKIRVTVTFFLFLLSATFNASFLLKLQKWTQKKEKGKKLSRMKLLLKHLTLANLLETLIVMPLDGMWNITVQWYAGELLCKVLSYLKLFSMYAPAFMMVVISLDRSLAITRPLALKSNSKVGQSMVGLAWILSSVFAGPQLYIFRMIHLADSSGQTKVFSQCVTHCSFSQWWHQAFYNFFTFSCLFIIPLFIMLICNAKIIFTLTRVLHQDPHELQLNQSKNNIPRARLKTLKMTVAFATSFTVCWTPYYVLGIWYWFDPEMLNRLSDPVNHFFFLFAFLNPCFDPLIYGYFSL
In short: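 Compounds dissolved in DMSO are pin-transferred onto dye-loaded GnRHR-HEK293 cells, which were seeded 18 h before at 37 C/5% CO2. Calcium signal is read as fluorescence intensity at 1 s intervals for 3 min.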

[4] = molecular target: KiSS-1 receptor (Homo sapiens) (UniProt Q969F8); assay: Human kisspeptin (KISS1R) small molecule agonists, calcium flux assay in KISS1R-HEK293 cells (AID 1920064; active = well fitted curve in the direction sought with a large enough effect in the repeat runs; an effect the other way counts as inactive or inconclusive)
Sequence of KiSS-1 receptor (Homo sapiens) (Q969F8 whole entry, looked up): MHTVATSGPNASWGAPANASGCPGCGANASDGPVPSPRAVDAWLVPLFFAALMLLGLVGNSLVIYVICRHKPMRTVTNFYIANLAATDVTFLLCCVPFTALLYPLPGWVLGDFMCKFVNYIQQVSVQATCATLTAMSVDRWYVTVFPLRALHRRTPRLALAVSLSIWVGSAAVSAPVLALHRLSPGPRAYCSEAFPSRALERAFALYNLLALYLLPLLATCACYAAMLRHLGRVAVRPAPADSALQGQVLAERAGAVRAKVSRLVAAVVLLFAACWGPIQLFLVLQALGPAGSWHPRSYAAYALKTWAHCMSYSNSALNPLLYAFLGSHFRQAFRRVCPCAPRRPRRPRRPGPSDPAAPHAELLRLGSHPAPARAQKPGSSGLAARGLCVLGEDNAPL
In short: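 Cell line: HEK293, stable human KISS1R. Dye loading 1 h at 37 C after 18 h culture. Read: kinetic fluorescence, 480/540 nm, 3 min at 1 s intervals.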

[5] = G protein-coupled receptor (GPCR) small molecule agonists, calcium flux assay: HEK293 wild type cell line counter screen (AID 1920065)
In short: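 Tox21 10K compounds, 15 concentrations each in triplicate, pin-transferred in DMSO onto dye-loaded cells; kinetic read at 480/540 nm for 3 min, 1 s intervals.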

[6] = p53 small molecule agonists, cell-based qHTS assay with human liver microsomes (AID 1963577);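 note: p53 response element beta-lactamase reporter cells with liver microsomes plus NADPH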
In short: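 In this qHTS, p53 response-element beta-lactamase cells receive test compound together with a microsome/NADPH activating system (0.5 mg/mL final each) and are incubated 16 h at 37 C before LiveBLAzer fluorescence detection.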

[7] = p53 small molecule agonists, cell-based qHTS assay with rat liver microsomes (AID 1963578)
In short: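 Agonist mode in p53RE-bla reporter cells, with compounds co-incubated 16 h at 37 C alongside 0.5 mg/mL rat liver microsomes and 0.5 mg/mL NADPH (final), followed by a 2 h LiveBLAzer detection step.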

[8] = p53 small molecule agonists, cell-based qHTS assay with human liver microsomes: qHTS cell viability counter screen (AID 1963579); note: nearly all actives have a fitted effect of over 45% in size
In short: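 Metabolically activated exposure: compounds, human liver microsomes and NADPH (0.5 mg/mL final apiece) were added to p53RE-bla cells seeded 5 h earlier, left 16 h at 37 C, and then assessed for viability by CellTiter-Glo luminescence.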

[9] = p53 small molecule agonists, cell-based qHTS assay with rat liver microsomes: qHTS cell viability counter screen (AID 1963580); note: nearly all actives have a fitted effect of over 45% in size
In short: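 Cytotoxicity counter screen: intracellular ATP read by CellTiter-Glo luminescence in the p53 reporter wells. HCT-116 p53RE-bla cells were treated for 16 h at 37 C alongside rat liver microsomes and NADPH, each 0.5 mg/mL final.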

[10] = p53 small molecule agonists, cell-based qHTS assay: qHTS cell viability counter screen (AID 1963581); note: nearly all actives have a fitted effect of over 45% in size
In short: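 ATP content measured by luminescence in HCT-116 p53RE-bla cells treated 16 h at 37 C, same wells as the reporter screen.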

[11] = p53 small molecule agonists, cell-based qHTS assay (AID 1963582; active = well fitted activation curve with a large enough effect in the signal ratio in the repeat runs, not every such curve was filed as active; the % refers to the signal ratio)
In short: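 16 h compound exposure (37 C) of p53 response element–bla cells, preceded by 5 h recovery at 37 C/5% CO2; read-out via LiveBLAzer B/G FRET substrate, 2 h RT, fluorescence intensity.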

[12] = molecular target: 5-hydroxytryptamine receptor 2A (Homo sapiens) (UniProt P28223); assay: 5-hydroxytryptamine receptor 2A (HTR2A) small molecule antagonists, cell-based qHTS assay (AID 1963586); note: nearly all actives have a fitted effect of over 45% in size
Sequence of 5-hydroxytryptamine receptor 2A (Homo sapiens) (P28223 whole entry, looked up): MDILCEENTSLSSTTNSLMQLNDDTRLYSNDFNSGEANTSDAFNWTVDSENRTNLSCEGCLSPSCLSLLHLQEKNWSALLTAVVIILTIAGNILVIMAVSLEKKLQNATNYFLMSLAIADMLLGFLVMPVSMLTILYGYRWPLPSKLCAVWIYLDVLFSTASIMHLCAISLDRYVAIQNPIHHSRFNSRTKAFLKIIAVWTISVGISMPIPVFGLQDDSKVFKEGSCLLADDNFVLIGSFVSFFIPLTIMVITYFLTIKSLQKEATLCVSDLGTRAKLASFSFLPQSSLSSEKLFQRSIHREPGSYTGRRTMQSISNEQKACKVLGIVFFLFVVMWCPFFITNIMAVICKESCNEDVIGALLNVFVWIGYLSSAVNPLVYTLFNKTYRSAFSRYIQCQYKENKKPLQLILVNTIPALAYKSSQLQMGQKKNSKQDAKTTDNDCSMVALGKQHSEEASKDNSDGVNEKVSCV
In short: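 CHO cells stably expressing human HTR2A were plated for 18 h at 37 C, then loaded with calcium dye for 1 h. Compounds were preincubated 5 min at room temperature before DOI (4 nM solution) was added. Kinetic fluorescence was read for 3 min.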

[13] = molecular target: 5-hydroxytryptamine receptor 2A (Homo sapiens) (UniProt P28223); assay: 5-hydroxytryptamine receptor 2A (HTR2A) small molecule agonists, cell-based qHTS assay (AID 1963587); note: nearly all actives have a fitted effect of over 30% in size
In short: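 Kinetic calcium-flux fluorescence (2 min, 1 sec intervals) after compound addition in agonist mode. HTR2A-CHO cells were cultured 18 h, then dye-loaded 1 h at 37 C.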

[14] = molecular target: Muscarinic acetylcholine receptor M1 (Homo sapiens) (UniProt P11229); assay: Cholinergic receptor muscarinic 1 (CHRM1) small molecule antagonists, cell-based qHTS assay (AID 1963588); note: nearly all actives have a fitted effect of over 40% in size
Sequence of Muscarinic acetylcholine receptor M1 (Homo sapiens) (P11229 whole entry, looked up): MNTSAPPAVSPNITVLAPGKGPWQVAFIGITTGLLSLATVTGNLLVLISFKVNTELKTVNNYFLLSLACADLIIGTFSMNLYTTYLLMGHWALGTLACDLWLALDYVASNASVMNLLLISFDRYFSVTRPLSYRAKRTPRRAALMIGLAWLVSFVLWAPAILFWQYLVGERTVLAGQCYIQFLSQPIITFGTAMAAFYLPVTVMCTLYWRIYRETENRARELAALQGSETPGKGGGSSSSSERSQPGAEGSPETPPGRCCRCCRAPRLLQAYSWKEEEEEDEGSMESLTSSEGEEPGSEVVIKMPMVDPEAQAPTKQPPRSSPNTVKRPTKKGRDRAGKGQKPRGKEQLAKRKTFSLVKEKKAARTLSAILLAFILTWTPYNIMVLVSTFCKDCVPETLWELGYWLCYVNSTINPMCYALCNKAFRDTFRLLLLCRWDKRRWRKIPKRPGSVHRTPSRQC
In short: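 Compounds were tested at 15 concentrations in three independent runs. Dye-loaded CHRM1-CHO cells were exposed 5 min at room temperature before stimulation by acetylcholine added at 50nM. Intracellular calcium was read kinetically on FDSS for 3 min.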

[15] = molecular target: Muscarinic acetylcholine receptor M1 (Homo sapiens) (UniProt P11229); assay: Cholinergic receptor muscarinic 1 (CHRM1) small molecule agonists, cell-based qHTS assay (AID 1963589); note: nearly all actives have a fitted effect of over 35% in size
In short: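 Homogeneous fluorescence calcium flux, agonist mode. Human M1-expressing CHO cells; compound dosed at 15 concentrations, three independent runs; signal sampled every 1 sec.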

[16] = cAMP Responsive Elements (CRE) small molecule agonists, cell-based qHTS assay (AID 1963590)
In short: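 HEK 293T cells stably bearing CRE-bla were plated at 2,000 cells per well and rested 18 h. Compounds, positive controls or DMSO were added for 3 h at 37 C. LiveBLAzer B/G substrate was then loaded for 2 h at room temperature.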

[17] = cAMP Responsive Elements (CRE) small molecule antagonists, cell-based qHTS assay (AID 1963591; active = well fitted inhibition curve with a large enough effect in the signal ratio in the repeat runs, not every such curve was filed as active; the % refers to the signal ratio)
In short: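 First, CRE-bla HEK293T cells settled 18 h at 37 C. Next, compound and 0.25 uM final NKH477 were applied for 3 h. Last, LiveBLAzer B/G substrate was loaded for 2 h at room temperature.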

[18] = molecular target: Beta-2 adrenergic receptor (Homo sapiens) (UniProt P07550); assay: Adrenergic beta2 receptor (ADRB2) small molecule antagonists, cell-based qHTS assay (AID 1963592); note: series mostly up to about 92 µM; nearly all actives have a fitted effect of over 50% in size
Sequence of Beta-2 adrenergic receptor (Homo sapiens) (P07550 whole entry, looked up): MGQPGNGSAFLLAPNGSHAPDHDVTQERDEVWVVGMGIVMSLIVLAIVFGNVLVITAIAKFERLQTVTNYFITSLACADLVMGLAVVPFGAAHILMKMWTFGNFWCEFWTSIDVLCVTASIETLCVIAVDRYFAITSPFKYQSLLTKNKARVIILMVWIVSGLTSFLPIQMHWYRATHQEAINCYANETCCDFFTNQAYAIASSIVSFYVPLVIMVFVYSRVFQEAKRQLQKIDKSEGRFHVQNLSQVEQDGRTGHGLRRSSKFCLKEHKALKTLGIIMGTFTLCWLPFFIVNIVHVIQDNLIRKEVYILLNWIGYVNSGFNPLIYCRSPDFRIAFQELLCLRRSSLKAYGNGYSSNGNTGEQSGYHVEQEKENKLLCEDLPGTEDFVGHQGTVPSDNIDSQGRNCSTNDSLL
In short: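 Assay format: CHO-ADRB2 cells, 18-20hr seeding at 37C/5% CO2, then compound plus 1nM isoproterenol agonist mix for 0.5hr RT. Homogeneous time-resolved fluorescence cAMP detection after 1hr, expressed as 665/615 nm ratio.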

[19] = molecular target: Beta-2 adrenergic receptor (Homo sapiens) (UniProt P07550); assay: Adrenergic beta2 receptor (ADRB2) small molecule agonists, cell-based qHTS assay (AID 1963593);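 note: CHO cells stably overexpressing human ADRB2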
In short: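 CHO cells stably over-expressing ADRB2 were plated overnight at 37C, then dosed with compounds plus a stimulation mix containing 100uM IBMX and 25uM Ro-20-1724 for 0.5hr at room temperature. cAMP was measured by HTRF competition, 1hr.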

[20] = molecular target: D(2) dopamine receptor (Homo sapiens) (UniProt P14416); assay: Dopamine D2 receptor (DRD2) small molecule agonists, cell-based qHTS assay (AID 1963594); note: nearly all actives have a fitted effect of over 35% in size
Sequence of D(2) dopamine receptor (Homo sapiens) (P14416 whole entry, looked up): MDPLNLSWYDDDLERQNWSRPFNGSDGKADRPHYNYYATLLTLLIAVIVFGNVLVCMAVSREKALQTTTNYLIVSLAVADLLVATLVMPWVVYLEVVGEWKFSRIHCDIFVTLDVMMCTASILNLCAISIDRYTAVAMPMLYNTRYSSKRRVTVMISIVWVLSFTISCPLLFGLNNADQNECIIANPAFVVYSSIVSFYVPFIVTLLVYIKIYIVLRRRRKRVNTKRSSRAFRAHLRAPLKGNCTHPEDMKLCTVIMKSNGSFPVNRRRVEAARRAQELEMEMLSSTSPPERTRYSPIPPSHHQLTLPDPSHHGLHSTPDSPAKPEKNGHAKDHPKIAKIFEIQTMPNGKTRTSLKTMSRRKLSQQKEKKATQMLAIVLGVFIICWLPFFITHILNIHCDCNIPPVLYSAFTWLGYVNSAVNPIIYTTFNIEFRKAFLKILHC
In short: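 cAMP accumulation in DRD2-HEK293 cells measured by HTRF after 1 h detection; compounds added 10 min before NKH477 (200nM […]) forskolin-analogue stimulation, 30 min at room temperature, with Ro20-1724 present at 0.1 mM final.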
% is set by controls: 0 for no effect and ±100 for the full control effect.

CN(C)N=Nc1ccccc1
inactive: Potency [1] | Potency [2] | Potency [3] | Potency [4] | Potency [5] | Potency [6] | Potency [7] | Potency [8] | Potency [9] | Potency [10] | Potency [11] | Potency [12] | Potency [13] | Potency [14] | Potency [15] | Potency [16] | Potency [17] | Potency [18] | Potency [19] | Potency [20]

CC(=O)OC[C@H]1O[C@@H](OC(C)=O)[C@H](OC(C)=O)[C@@H]1OC(C)=O
inactive: Potency [1] | Potency [2] | Potency [3] | Potency [4] | Potency [5] | Potency [6] | Potency [7] | Potency [8] | Potency [9] | Potency [10] | Potency [11] | Potency [12] | Potency [13] | Potency [14] | Potency [15] | Potency [16] | Potency [17] | Potency [18] | Potency [19] | Potency [20]

N=C(N)c1ccccc1
inactive: Potency [1] | Potency [2] | Potency [3] | Potency [4] | Potency [5] | Potency [6] | Potency [7] | Potency [8] | Potency [9] | Potency [10] | Potency [11] | Potency [12] | Potency [13] | Potency [14] | Potency [15] | Potency [16] | Potency [17] | Potency [18] | Potency [19] | Potency [20]

CC(=O)C1(C)CC2=C(CCCC2(C)C)CC1C (stereo not given)
inactive: Potency [1] | Potency [2] | Potency [3] | Potency [4] | Potency [5] | Potency [6] | Potency [7] | Potency [8] | Potency [9] | Potency [10] | Potency [11] | Potency [12] | Potency [13] | Potency [14] | Potency [15] | Potency [16] | Potency [17] | Potency [18] | Potency [19] | Potency [20]

CC1=CC[C@@H](C(C)(C)O)CC1
inactive: Potency [1] | Potency [2] | Potency [3] | Potency [4] | Potency [5] | Potency [6] | Potency [7] | Potency [8] | Potency [9] | Potency [10] | Potency [11] | Potency [12] | Potency [13] | Potency [14] | Potency [15] | Potency [16] | Potency [17] | Potency [18] | Potency [19] | Potency [20]

C[Si](C)=O
inactive: activity change, negative = cytotoxicity [1] 4.07% [at 8.39 µM] | activity, positive = activation [2] -5.78% [at 8.39 µM] | activity change [3] -0.63% [at 5.22 µM, hits give high values] | activation [4] -1.56% [at 6.97 µM] | activation [5] 0.129% [at 5.23 µM] | activation [6] 3.5% [at 5.99 µM] | activation [7] 0.12% [at 5.99 µM] | activity change, negative = cytotoxicity [8] 7.59% [at 5.99 µM] | activity change, negative = cytotoxicity [9] 11.3% [at 5.99 µM] | activity change, negative = cytotoxicity [10] 1.47% [at 5.99 µM] | activation [11] -0.704% [at 5.99 µM] | activity, negative = inhibition [12] 1.83% [at 5.62 µM] | activation [13] 3.07% [at 7.02 µM] | activity, negative = inhibition [14] -3.21% [at 5.58 µM] | activation [15] 0.243% [at 6.97 µM] | activation [16] 0.463% [at 8.39 µM] | activity change, negative = inhibition [17] -3.7% [at 8.39 µM] | activity change, negative = inhibition [18] -1.43% [at 8.39 µM] | activation [19] 7.37% [at 8.39 µM] | activation [20] 4.84% [at 8.39 µM]

CNc1ccccc1
inactive: Potency [1] | Potency [2] | Potency [3] | Potency [4] | Potency [5] | Potency [6] | Potency [7] | Potency [8] | Potency [9] | Potency [10] | Potency [11] | Potency [12] | Potency [13] | Potency [14] | Potency [15] | Potency [16] | Potency [17] | Potency [18] | Potency [19] | Potency [20]
